# About 1,300 (0.68%) of roughly 190,000 compounds were called active. Only a selection was taken, and actives are over-represented in it overall. A number with no mark means an inactive call. Cut-off read from the data, not from the text of the source: active = inhibition above about 50%; inactive = the rest.
# Molecular target: Mannose-6-phosphate isomerase (Homo sapiens) (UniProt P34949)
# Assay: MPI inhibition at elevated mannose 6-phosphate – biochemical, fluorescence intensity, high mannose 6-phosphate, primary screen (AID 1220)
# Conditions: recombinant PMI enzyme, coupled fluorescence intensity; at 20 µM; hits give high values
# Chain of Mannose-6-phosphate isomerase (Homo sapiens) (P34949 whole entry, looked up): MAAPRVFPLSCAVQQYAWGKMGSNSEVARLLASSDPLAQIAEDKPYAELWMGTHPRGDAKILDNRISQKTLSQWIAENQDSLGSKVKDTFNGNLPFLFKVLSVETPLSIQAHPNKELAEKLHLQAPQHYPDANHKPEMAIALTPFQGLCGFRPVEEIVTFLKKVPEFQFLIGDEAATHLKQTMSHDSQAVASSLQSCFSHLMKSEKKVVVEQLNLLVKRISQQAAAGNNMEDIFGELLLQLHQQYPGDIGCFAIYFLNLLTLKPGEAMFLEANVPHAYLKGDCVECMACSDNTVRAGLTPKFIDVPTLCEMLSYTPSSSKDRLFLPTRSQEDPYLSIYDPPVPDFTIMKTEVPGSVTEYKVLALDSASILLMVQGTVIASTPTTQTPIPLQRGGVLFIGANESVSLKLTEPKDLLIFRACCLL
row,SMILES,inhibition
1,O=S(=O)(/N=C(/c1ccccc1)N1CCCCC1)c1ccccc1,7.7%
2,O=[N+]([O-])c1cc(Br)c(O)c(C=Nc2ccc(N3CCOCC3)cc2)c1,40.2%
3,CC(C)(C)c1ccc(NC(=O)CNC2CCCc3ccccc32)cc1 (stereo not drawn),-3.2%
4,O=C(Nc1ccc2c(c1)OCCO2)c1cccc(S(=O)(=O)N2CCCCC2)c1,18.2%
5,Cc1cc(N/N=C/c2ccc(O)cc2O)nc(-c2ccccc2O)n1,52.9% (active)
6,O=C(/C=C/c1ccc(-c2ccccc2[N+](=O)[O-])o1)c1ccccc1,47.3%
7,CCC(=O)NC(=S)Nc1cccc(NC(=O)c2ccco2)c1,9.6%
8,CCOC(=O)c1ccccc1N/C=C1\CCCCC1=O,-11.5%
9,COc1cc(C2CC(=O)NC3=C2C(=O)CC(C)(C)C3)cc(OC)c1O (stereo not drawn),54.4% (active)
10,O=C1CC(C(=O)N(c2ccccc2)C(C(=O)NC2CCCC2)c2ccncc2)CS1 (stereo not drawn),0.6%
11,COc1ccccc1N1CCN(C(=S)Nc2ccc3nc(N4CCOCC4)cc(C)c3c2)CC1,62.5% (active)
12,COc1ccc(C(CNC(=O)CCOc2ccccc2)N(C)C)cc1 (stereo not drawn),-3.8%
13,COc1ccc2nc(C)cc(SCC(=O)NNC(=O)COc3cccc4ccccc34)c2c1,-3%
14,CCc1nn(C(C)C(=O)Nc2cccc(C)c2C)c(=O)c2cc3occc3n12 (stereo not drawn),6.9%
15,Cc1ccc(NC(=S)NN(C)c2cc(C)nc(C)n2)cc1,-11%
16,CC1CCN(S(=O)(=O)c2cccc(C(=O)NCc3ccco3)c2)CC1,-3.8%
17,CSc1nsc(/C=C/Nc2ccc(F)cc2F)c1C#N,21.4%
18,CCCCCCn1c(N)c(C#N)c2ccc([N+](=O)[O-])cc2c1=O,63.1% (active)
19,O=C(Nc1cc(N2CCOCC2)ncn1)NC1(C(F)(F)F)Oc2ccccc2O1,7.9%
20,CN(C)S(=O)(=O)c1ccc(C(=O)Nc2cc(=O)n(C)c(=O)n2C)cc1,3.9%
21,O=C(Cc1c[nH]c2ccccc12)NCc1ccco1,7.4%
22,Cc1nc2ccc(C(C(F)(F)F)(C(F)(F)F)C(F)(F)F)cc2[nH]1,14.4%
23,CC1CCC(NC(=O)Cn2cc3c(n2)CCCC3)CC1 (stereo not drawn),3.7%
24,Cc1cc(C)n(-c2nc(NCc3cccnc3)c3c4c(sc3n2)COC(C)(C)C4)n1,6.9%
25,CN1CCN(c2nc(-c3ccc(Cl)s3)cs2)CC1,-4.8%
26,CCOc1ccc(NC(=O)c2ccc(NC(=S)NC3CCCCC3)cc2)cc1,52.6% (active)
27,CC(=O)Nc1cccn(Cc2c(Cl)cccc2Cl)c1=O,8.5%
28,Cc1ccc2cccc(OC(=O)c3ccc4c(c3)OCCO4)c2n1,54% (active)
